Bioassay records as filed in PubChem BioAssay.
Only a selection was taken, and hits are over-represented in it overall.
nsP2pro primary = CHIKV nsP2 protease inhibition, primary qHTS. Q8JUX6. FRET peptide cleavage, nsP2pro, fluorescence 1 h. Potency, µM (highest dose often 24.9 µM), hits mostly inhibitors. 31,000 tested, 1.1% active; also: nearly all actives have a fitted effect of over 60% in size
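Enzyme 150 nM, substrate 2.5 uM (both final); Tris-HCl 10 mM pH 8.0 + 0.01% Tween 20; cpd up to 25 uM, 7 pts; 15 min preinc., 1 h RT; fluorescence ex 525/em 598.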
nsP2 cell sec = secondary cell-based test for CHIKV nsP2 protease inhibitors; cell-based CHIKV nsP2 protease reporter assay; Potency, µM (highest dose often 51.1 µM), most hits filed as inhibitors; 450 tested, 10% active; shares compounds with nsP2pro primary; also: nearly all actives have a fitted effect of over 70% in size
CHIKV NSP2 FL = inhibits full-length CHIKV NSP2 enzyme; AID 1964101; 410 tested, 39% active; Potency, µM (doses to about 50.7 µM), actives largely listed as inhibitors; Full-length CHIKV NSP2 protease enzymatic counterscreen; shares compounds with nsP2pro primary; also: nearly all actives have a fitted effect of over 65% in size
Furin counterscr = selectivity counter-screen for CHIKV nsP2 protease inhibitors: human furin | Potency, µM (highest dose often 50.6 µM), most hits filed as inhibitors | shares compounds with nsP2pro primary | Recombinant human furin enzymatic counterscreen, fluorogenic substrate | 410 tested, 6% active
nsP2 NS23 pep = blocks CHIKV nsP2 protease cleavage of endogenous NS2/3 peptide. shares compounds with nsP2pro primary. Purified CHIKV nsP2 protease, endogenous NS2/3 peptide cleavage. Potency, µM (titrated, usually from 51 µM), most hits filed as inhibitors. 410 tested, 34% active. AID 1964103; also: nearly all actives have a fitted effect of over 55% in size
Papain counter = inhibits papain in a CHIKV nsP2 protease selectivity counterscreen; shares compounds with nsP2pro primary; purified papain protease activity, enzymatic inhibition; Potency, µM (doses to about 51 µM), most hits filed as inhibitors; 410 tested, 5% active; AID 1964104
Target sequence (P00784 whole entry, looked up): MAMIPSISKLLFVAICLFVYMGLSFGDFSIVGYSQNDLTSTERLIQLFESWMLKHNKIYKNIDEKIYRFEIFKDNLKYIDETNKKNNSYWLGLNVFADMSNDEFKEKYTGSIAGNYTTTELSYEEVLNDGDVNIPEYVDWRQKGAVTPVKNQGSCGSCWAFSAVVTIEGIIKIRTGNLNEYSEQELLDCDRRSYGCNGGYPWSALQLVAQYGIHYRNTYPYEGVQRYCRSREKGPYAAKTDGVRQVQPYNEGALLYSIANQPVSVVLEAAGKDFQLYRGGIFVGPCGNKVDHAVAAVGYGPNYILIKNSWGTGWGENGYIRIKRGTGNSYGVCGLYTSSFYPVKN
nsP2pro conf qHTS = confirmation of CHIKV nsP2 protease inhibitors; shares compounds with nsP2pro primary; CHIKV nsP2 protease enzymatic activity, qHTS; Potency, µM (top dose mostly 25.5 µM), hits mostly inhibitors; 410 tested, 43% active; also: nearly all actives have a fitted effect of over 75% in size
HCV NS3 4A cs = selectivity counter-screen for CHIKV nsP2 protease inhibitors: HCV NS3/4A; Potency, µM (top dose mostly 50.9 µM), most hits filed as inhibitors; shares compounds with nsP2pro primary; 410 tested, 20% active; HCV NS3/4A protease biochemical counterscreen; also: nearly all actives have a fitted effect of over 55% in size
Large screens that a line does not name were inactive (follow-up assays come after a bar, where shown); ! = not active in a repeat. Calls follow the shape of the full dose curve.

Cc1cc(C)nc(NC(=S)N2CCN(Cc3c(F)cccc3Cl)CC2)c1	none
C=C1C(=O)O[C@@H]2C[C@@H](C)[C@]34C[C@]5(C(=O)O[C@H]6CC(C)=C([C@H](C)CCCO)[C@H](OC(=O)C(C)CC)[C@H]65)[C@@H](C(C)=C3C[C@@H]12)[C@H]4OC(C)=O (stereo partly specified)	none
Fc1ccccc1-c1nc(NCc2ccc(-c3cccnc3)cc2)c2ccccc2n1	none
CC1=NOC2(CCN(Cc3ccc(Cl)cc3)CC2)C1	none
Cc1nc([C@](C)(O)CO)sc1-c1cnc(N)c(O[C@H](C)c2cc(F)ccc2-n2nccn2)c1	nsP2pro primary 7.9µM | nsP2 cell sec inactive | CHIKV NSP2 FL inactive | Furin counterscr inactive | nsP2 NS23 pep inactive | Papain counter inactive | nsP2pro conf qHTS inactive | HCV NS3 4A cs inactive
Cc1ccc(S(=O)(=O)c2ccc([N+](=O)[O-])cn2)cc1	nsP2pro primary 0.355µM | nsP2 cell sec 2.06µM | CHIKV NSP2 FL 1.46µM | Furin counterscr 11.6µM | nsP2 NS23 pep 1.83µM | Papain counter inactive | nsP2pro conf qHTS 0.565µM | HCV NS3 4A cs 2.91µM
O=C(Nc1ccccc1)C1=NO[C@@H]2CN(Cc3ccccn3)C[C@H]12	none
O=C(/C=C/c1ccc(O)c(O)c1)O[C@@H](C(=O)O)[C@@H](OC(=O)/C=C/c1ccc(O)c(O)c1)C(=O)O	none
Cc1cccc(-c2noc([C@@H]3Cc4nc[nH]c4CN3C(=O)NC3CCCCC3)n2)c1	nsP2pro primary 0.63µM | nsP2 cell sec inactive | CHIKV NSP2 FL 5.3µM | Furin counterscr inactive | nsP2 NS23 pep 7.5µM | Papain counter inactive | nsP2pro conf qHTS 2.1µM | HCV NS3 4A cs inactive
CN1C[C@H](C(=O)N[C@]2(C)O[C@@]3(O)[C@@H]4CCCN4C(=O)[C@H](Cc4ccccc4)N3C2=O)C=C2c3cccc4[nH]cc(c34)C[C@H]21	nsP2pro primary inconclusive | nsP2 cell sec inactive | CHIKV NSP2 FL inconclusive | Furin counterscr inactive | nsP2 NS23 pep 13µM | Papain counter inactive | nsP2pro conf qHTS inconclusive | HCV NS3 4A cs inactive
O=C(O)c1cc(O)c(O)c(O)c1	nsP2pro primary 12.4µM!
O=C(Nc1ccc(-c2nc3ccccc3[nH]2)cc1)c1ccc2ncsc2c1	nsP2pro primary 11.2µM
N[C@@H](CC(=O)N1CCn2c(nnc2C(F)(F)F)C1)Cc1[nH]nc2c(F)c(F)ccc12	none
C=C1[C@@H](C)[C@H]2[C@H](Cc3ccccc3)NC(=O)[C@]23OC(=O)/C=C/C(=O)CCC[C@@H](C)C/C=C/[C@H]3[C@@H]1O	nsP2pro primary 2.48µM | nsP2 cell sec 0.708µM | CHIKV NSP2 FL 7.3µM | Furin counterscr inactive | nsP2 NS23 pep 8.19µM | Papain counter inactive | nsP2pro conf qHTS 1.13µM | HCV NS3 4A cs 0.366µM
C=C1[C@@H](C)C2[C@H](Cc3ccccc3)NC(=O)[C@@]23C(/C=C/C[C@H](C)C[C@@](C)(O)/C=C/[C@@H]3OC(C)=O)[C@@H]1O (stereo partly specified)	none
CC(C)CC(C(=O)NC(C(=O)OC1CCCC1)c1ccccc1)C(O)C(=O)NO (stereo unspecified)	none
O=C1CCCC2=C1C(c1cccc(Oc3ccccc3)c1)N=C(Nc1nc3ccccc3o1)N2 (stereo unspecified)	none
COc1cccc(S(=O)(=O)N2CC(Oc3ccccc3-c3noc(C)n3)C2)c1	none
O=C(Nc1ccc(F)c(F)c1)Nc1nnc(-c2ccncc2)s1	none
C=C1CCC2C(OC(=O)C2(O)COC(C)=O)C2C(=C)C(O)CC12 (stereo unspecified)	none
COc1ccc(NC(=O)CCN2CCN(c3cccc(Cl)c3)CC2)cc1	none
C=C1C(O)CC2C(C(=O)O)=COC(O[C@@H]3O[C@H](COC(=O)/C=C/c4ccc(O)cc4)[C@@H](O)[C@H](O)[C@H]3O)C12 (stereo partly specified)	none
COC(=O)c1ccc2c(c1)/C(=C/c1cc(Br)c(O)c(Br)c1)C(=O)N2	none
CC[C@H]1CN2CC[C@H]1C[C@@H]2CNCc1ccc(-c2ccccc2)cc1	none
CCOC(=O)c1cccc(-n2cnc(/C=C3\NC(=O)N(CC(=O)O)C3=O)c2)c1	none
CCc1ccc(NC(=O)Cn2c(=O)c3cc(Cl)ccc3n3nncc23)cc1	none
CCCN(C)c1ncnc2ccc(-c3ccc4c(c3)OCO4)cc12	none
S=P(c1ccccc1)(c1ccccc1)c1nc(CCCc2ccccc2)n2ccccc12	none
CC(C)(C)C(=O)N1CCCC1C(=O)N1CCC2(CC1)CC(=O)Nc1ccccc1O2 (stereo unspecified)	none
CC(C)COC(=O)c1ccc(N)cc1	none
CO/N=C(/C(=O)N[C@@H]1C(=O)N2C(C(=O)O)=C(CSC(=O)c3ccco3)CS[C@H]12)c1csc(N)n1	nsP2pro primary 11µM! | nsP2 cell sec inactive | CHIKV NSP2 FL inactive | Furin counterscr inactive | nsP2 NS23 pep inactive | Papain counter inconclusive | nsP2pro conf qHTS inactive | HCV NS3 4A cs inactive
COc1cccc(-c2ccc(CN3CCCC(NC(=O)c4ccc(Cl)cc4)C3)cc2)c1 (stereo unspecified)	none
CN(C)c1cnc2c(O)cccc2c1	none
CC(C(=O)O)c1ccc(C(=O)c2cccs2)cc1 (stereo unspecified)	none
O=C1N/C(=C\c2ccco2)C(=O)N1Cc1ccc(F)cc1	none
Cc1ccc(S(=O)(=O)Nc2cc([N+](=O)[O-])ccc2C(=O)Nc2nc(-c3ccccc3)cs2)cc1	none
CC(C)Oc1ccc(CCNC(=O)c2cc3sccc3n2Cc2ccccc2)cc1OC(C)C	none
COc1ccc2c(c1)C=C1Cn3c-2c(C2CCCCC2)c2ccc(cc23)C(=O)NS(=O)(=O)N(C)CCOCCN(C)C1=O	none
CN(C)Cc1nnc(C2CC(NC(=O)c3cc(-c4ccsc4)n[nH]3)C2)n1C (stereo unspecified)	none
Cc1c(C(=O)OC2CCCCCC2)[nH]c2c1C(=O)CC(c1ccccc1Cl)C2 (stereo unspecified)	none
CCOC(=O)c1ccc(NC(=O)CN2CCCCC2)cc1	none
CCc1nc2c(c(-c3ccc(O)cc3)n1)CN(Cc1ccc(NC(C)=O)cc1)CC2	none
COc1ccc2c(Oc3ccc(NC(=O)c4c(C)n(CC(C)(C)O)n(-c5ccccc5)c4=O)cc3F)ccnc2c1	none
